Inconclusive results are not listed. The call rests on the fitted dose curve; in most records, active means well fitted curve in the direction sought with a large enough effect; inconclusive means small, poorly fitted or top-dose-only effect, or another doubt; inactive means no such curve, though single readings can be large or run the other way.
These compounds were tested against Protein phosphatase EYA2 (Homo sapiens) (UniProt O00167) (assay: Inhibitors of Eya2ED: Hit Confirmation in Primary Screen). Conditions: Recombinant Eya2ED, OMFP fluorescence phosphatase assay; series mostly up to 76.9 µM; activity change, negative = inhibition: at the top concentration.
Method in brief: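 Hits were retested as 12-point titrations. Compound sat 10 min at ambient with Eya2 (0.2 uM in dispense) in HEPES pH 7.5 buffer with NaCl, MgCl2, BSA and DTT, then OMFP substrate (50 uM in dispense) was added. Dephosphorylation was read by fluorescence at 485/525 nm after a further 10 min.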

Protein phosphatase EYA2 (Homo sapiens), sequence (O00167 whole entry, looked up): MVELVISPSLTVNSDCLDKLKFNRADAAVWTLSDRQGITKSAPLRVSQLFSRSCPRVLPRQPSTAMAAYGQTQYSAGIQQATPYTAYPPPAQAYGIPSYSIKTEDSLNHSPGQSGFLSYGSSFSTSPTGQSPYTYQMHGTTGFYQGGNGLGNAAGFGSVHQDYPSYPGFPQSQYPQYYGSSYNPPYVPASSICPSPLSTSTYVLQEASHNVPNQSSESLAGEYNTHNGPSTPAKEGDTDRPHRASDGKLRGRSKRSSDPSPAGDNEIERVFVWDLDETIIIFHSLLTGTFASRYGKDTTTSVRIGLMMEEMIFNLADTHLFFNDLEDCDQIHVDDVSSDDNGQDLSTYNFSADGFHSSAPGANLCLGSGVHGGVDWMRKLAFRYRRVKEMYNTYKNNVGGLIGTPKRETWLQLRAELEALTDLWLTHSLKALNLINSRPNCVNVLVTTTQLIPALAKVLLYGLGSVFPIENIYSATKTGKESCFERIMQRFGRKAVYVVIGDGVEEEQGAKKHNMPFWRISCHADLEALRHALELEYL

Activity change, negative = inhibition, inactive:
Cc1ccc(C(=O)NCc2ccc(Cl)cc2)o1 8.71%
CCOC(=O)c1[nH]c(C)c(C(=O)OCC(=O)Nc2sc3c(c2C#N)CCCCC3)c1C -4.09%
O=C(NCc1ccccn1)C1CCCN(Cc2cnn(-c3ccccc3)c2-n2cccc2)C1 (stereo unspecified) 0.326%
Nc1ccccc1-c1nc2ccccc2[nH]1 6.87%
CC1CN(S(=O)(=O)c2ccc(C(=O)Nc3nnc(-c4ccco4)o3)cc2)CC(C)O1 (stereo unspecified) 12.1%
CC(C)(C)C(=O)Nc1nc(=S)ss1 -11.3%
Cc1cccn2c(=O)nc(SCC(=O)NCc3ccc(F)cc3)nc12 -4.93%
COc1ccc2oc(C(=O)OCC(=O)N3CCCCC3C)c(C)c2c1 (stereo unspecified) -10.1%
CCCC(=O)Nc1cccc(NC(=O)c2ccc3c(c2)OCCO3)c1 -35%
O=C(N/N=C/c1ccc(Sc2nc3ccccc3[nH]2)o1)c1ccncc1 -12.2%
CC(C)Cc1nnc(NC(=O)c2cc3c(s2)CCC3)s1 -13%
O=C(NC1CCN(Cc2ccccc2)CC1)c1cccc(S(=O)(=O)Nc2ccc(SC(F)F)cc2)c1 -5.61%
CCCOc1ccc(C(=O)OCC(=O)c2c(N)n(C)c(=O)n(C)c2=O)cc1OC -21.1%
S=C1NC[C@H](CC2CCCCC2)N1CC1CCCCC1 -25.8%
CCOC(=O)CN(C(=O)CN1CCC(n2nnc3cc(C)ccc32)CC1)c1ccccc1 -0.334%
CSCC[C@H](NC(=O)[C@@H]1Cc2ccccc2CN1)C(=O)Nc1ccc2c(c1)OCCO2 0.798%
Cc1ccc(N(CC(=O)N2CCOCC2)S(C)(=O)=O)cc1Cl -1.2%
Cn1c(=O)c(C(=O)Nc2ncccc2O)c(O)c2ccccc21 -11.4%
Oc1oc(C=Nc2ccc(F)cc2F)c2ccccc12 -7.45%
Cn1c(N)c(C(=O)CSc2nnc(C3CC3)n2-c2ccccc2)c(=O)[nH]c1=O -7.48%
CCOc1ccc(NC(=O)COC(=O)CN2CCCCCC2=O)cc1 15.3%
CCC(C)N(C(=O)c1csnn1)C(C(=O)NC1CCCC1)c1ccccc1F (stereo unspecified) -5.36%
Cc1ccc(CCNC(=O)c2cc(C)nn2-c2ccccc2)cc1 -19%
Cc1ccc(NC(=O)c2sc(N)nc2-c2ccc([N+](=O)[O-])cc2)cc1C -37.5%
Cn1cccc1CC(=O)NNC(=S)NC(=O)c1ccc(F)cc1 -29.9%
O=C(O)C1CC(=O)N(c2ccc(Br)cc2)C1 (stereo unspecified) 10.9%
